Gli-Sufu antag: Gli-Sufu pathway antagonism | 0.74% of 340,000 active | inhibition, % at 5 µM | Sufu-KO-LIGHT fibroblasts, Gli luciferase reporter luminescence;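 active = inhibition above about 55%, limit read from the data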;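 note: 0% = DMSO-treated cells and 100% = wells with medium but no cells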
Jurkat NFkB inh: lowers PMA/ionomycin-induced NF-kB signal in Jurkat cells; AID 435003; inhibition, % at 4 µM; 0.53% of 330,000 active; PMA/ionomycin-induced NF-kB luciferase reporter, luminescence; in the data active = inhibition above about 50%
697 NFkB inh: lowers PMA/ionomycin-induced NF-kB signal in 697 B cells. 697 B-cell NF-kB luciferase reporter, 16 h. AID 435022. 0.33% of 330,000 active. inhibition, % at 4 µM; in the data active = inhibition above about 35%
Mdm2 MdmX PPI: human Mdm2/MdmX binding inhibition; O15151+Q00987; SaOS-2 split-luciferase Mdm2/MdmX complementation, luminescence; inhibition, % at 8 µM; 3% of 330,000 active;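 active = inhibition of at least 50% at 8 µM in the primary screen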
Target sequence (O15151 whole entry, looked up): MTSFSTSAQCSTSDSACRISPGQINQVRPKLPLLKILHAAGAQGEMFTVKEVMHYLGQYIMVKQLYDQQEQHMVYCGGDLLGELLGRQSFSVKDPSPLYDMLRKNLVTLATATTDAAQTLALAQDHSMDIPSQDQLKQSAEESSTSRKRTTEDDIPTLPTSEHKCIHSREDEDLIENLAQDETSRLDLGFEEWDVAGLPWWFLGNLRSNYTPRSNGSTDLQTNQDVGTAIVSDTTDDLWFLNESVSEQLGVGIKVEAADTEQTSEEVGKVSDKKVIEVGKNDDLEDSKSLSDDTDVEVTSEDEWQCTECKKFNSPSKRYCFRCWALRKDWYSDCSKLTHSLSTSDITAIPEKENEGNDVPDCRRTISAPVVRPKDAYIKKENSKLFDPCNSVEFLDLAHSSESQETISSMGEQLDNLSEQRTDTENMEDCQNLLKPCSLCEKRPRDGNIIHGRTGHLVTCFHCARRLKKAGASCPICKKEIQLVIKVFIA
Target sequence (Q00987 whole entry, looked up): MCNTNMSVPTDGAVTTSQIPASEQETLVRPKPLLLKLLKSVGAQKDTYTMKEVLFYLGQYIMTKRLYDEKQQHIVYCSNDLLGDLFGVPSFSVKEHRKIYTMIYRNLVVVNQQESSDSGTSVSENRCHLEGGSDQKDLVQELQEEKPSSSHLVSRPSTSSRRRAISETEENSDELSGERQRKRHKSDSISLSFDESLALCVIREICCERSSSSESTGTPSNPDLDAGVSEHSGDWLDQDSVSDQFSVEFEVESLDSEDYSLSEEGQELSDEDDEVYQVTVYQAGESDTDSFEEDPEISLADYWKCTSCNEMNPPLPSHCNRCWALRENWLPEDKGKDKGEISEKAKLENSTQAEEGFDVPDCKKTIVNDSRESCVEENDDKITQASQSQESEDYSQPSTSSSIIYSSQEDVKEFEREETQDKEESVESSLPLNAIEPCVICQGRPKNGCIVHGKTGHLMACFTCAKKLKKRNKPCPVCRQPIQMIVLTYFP
Beta cell apopt: beta cell apoptosis inhibition | INS-1E cytokine-induced death, ATP luminescence, 48 h; percent of positive-control rescue, neutral wells zero | protection from apoptosis, % (concentration not given with the values) | 0.8% of 300,000 active;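 active = Every replicate reaches about 75%, or at least half do and their mean reaches it too, limit read from the data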;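 note: 0% = cytokine-treated negative control wells and 100% = positive control rescue; higher means more ATP so stronger rescue from cytokine killing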
Mdm2-MdmX conf: confirmation of human Mdm2/MdmX interaction inhibitors; shares compounds with Mdm2 MdmX PPI; Mdm2-MdmX binding, luminescent assay; inhibition, % at 8 µM; 55% of 10,000 active; AID 489028; in the data active = inhibition above about 40%
Full FLuc ctr: full-length luciferase inhibition in Mdm2/MdmX counter-screen. 77% of 6,200 active. AID 504607. shares compounds with Mdm2 MdmX PPI. inhibition, % at 8 µM. SaOS-2 full-length luciferase counterscreen, luminescence;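 active = mean inhibition at 8 µM reaching about 37%, which flags the compound as non-specific, limit read from the data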;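 note: p53-null SaOS-2 cells with luciferase driven by a doxycycline-inducible promoter; compound on cells about two nights before reading with doxycycline added after day one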
* = called active by the depositor; · = not tested or not shown. Shown are actives, neighbours in structure and some others; about 4% of the full set was active somewhere.

SMILES	Gli-Sufu antag	Jurkat NFkB inh	697 NFkB inh	Mdm2 MdmX PPI	Beta cell apopt	Mdm2-MdmX conf	others
CCn1c(=O)cc(SCC(=O)Nc2cc(OC)c(OC)c(OC)c2)c2ccccc21	-0.1	2.9	27.1	52.5*	-4.0	18.8
CCCn1c(N2CCN(CC(=O)c3c(C)n(C)c4ccc(OC)cc34)CC2)nc2c1c(=O)[nH]c(=O)n2C	4.2	5.0	15.3	54.8*	·	22.1
O=C(Nc1nncs1)c1ccc2c(c1)OCO2	23.7	-18.3	-3.6	9.6	1.3	·
NC(=O)c1ccccc1N/C=C/C(=O)c1cccs1	13.8	-81.7	-127.5	-160.4	8.3	·
Cc1ccc(C(C)C)c(OCC(=O)Nc2sc3c(c2C#N)CC(C)(C)NC3(C)C)c1	11.2	7.7	-13.0	59.0*	29.3	30.7	Full FLuc ctr=81.2*
COc1ccc(C(=O)NC2CCCc3c2cnn3-c2cc(F)cc(F)c2)c(OC)c1OC (centres undefined)	20.0	15.6	-4.6	52.6*	2.5	47.1*	Full FLuc ctr=57.1*
COc1ccc(C(=O)Nc2nc(-c3ccccc3)c(C(C)=O)s2)c(OC)c1	-24.3	-62.6	-78.0	57.9*	-9.8	20.9	Full FLuc ctr=113.0*
C[C@H]1CCC[C@]2(C)C[C@H]3OC(=O)C(CN4CCCCCC4)[C@H]3C=C12 (some centres undefined)	-3.6	24.1	18.2	72.9*	-63.5	48.5*	Full FLuc ctr=14.1
O=C(Cc1ccc([N+](=O)[O-])cc1)Oc1ccccc1	1.7	·	·	·	·	·
CCN(CC)S(=O)(=O)c1cc(NC(=O)C2CCN(c3ncnc4sc(C)c(C)c34)CC2)ccc1Cl	49.6	30.6	-45.7	90.0*	18.5	60.4*	Full FLuc ctr=48.9*
Cc1cc(Cl)ccc1OCC(=O)N1CCCCC1	-30.9	-23.9	-59.4	-19.1	2.5	·
O=C(c1ccc(S(=O)(=O)Cc2ccccc2F)c([N+](=O)[O-])c1)N1CCCC1	9.7	15.2	33.6	27.9	-43.4	·
COc1ccc2[nH]c3c(c2c1)CCN1C(=O)C(CC(=O)NCC24CC5CC(CC(C5)C2)C4)C[C@H](C(=O)N2CCOCC2)[C@@]31CCC1CCCC1 (some centres undefined)	14.7	·	-1.2	77.3*	·	68.5*	Full FLuc ctr=43.3*
Cc1cc(C)n(-c2nc(SCCN(C)C)c3c4c(sc3n2)COC(C)(C)C4)n1	2.2	-28.1	-3.0	54.3*	22.6	58.2*	Full FLuc ctr=52.7*
CCN1CCN(CCCNC(=O)c2ccc3c(c2)NC(=O)/C(=C\c2cccc(C)c2)S3)CC1	23.3	21.0	0.6	97.5*	62.4	61.2*	Full FLuc ctr=63.2*
CCC(C)NC(=O)CSc1ccc(S(=O)(=O)N2CCN(Cc3ccccc3)CC2)cn1 (centres undefined)	0.7	7.1	9.2	7.7	-1.2	·
O=C(O)[C@H]1CCC(=O)N1Cc1ccco1	2.8	-12.9	-7.8	6.4	-1.3	·
CCOC(=O)c1c(NC(=O)C(=O)N/N=C/c2ccccc2OC)sc2c1CCCCC2	-3.0	18.6	-3.6	8.8	-8.1	·
COc1ccc2cc(C(=O)N/N=C/c3cc(OC)c(OC)c(OC)c3)[nH]c2c1	-6.3	10.5	17.5	1.8	5.0	·
COc1ccc(-c2cc(C(F)(F)F)nc(-n3ccnc3C)n2)cc1	22.4	4.7	-2.1	54.8*	-2.6	36.2
Cc1ccc(NC(=O)c2cc(C)n(-c3ccccc3)c2C)cc1	46.2	29.5	-212.0	76.5*	6.0	84.0*	Full FLuc ctr=41.2*
COc1ccc(C2C(C#N)=C(N)Oc3cc(O)ccc32)cc1C (centres undefined)	-5.5	0.7	5.7	14.6	2.1	·
COc1ccc(C)cc1Nc1n[n+](-c2ccccc2)c(-c2c(OC)ccc3ccccc23)s1	33.0	15.8	-8.8	91.6*	124.2*	62.3*	Full FLuc ctr=29.0
CCCC(=O)N1CCN(c2ccc(NC(=O)c3cccs3)cc2Cl)CC1	3.7	-17.9	-14.3	3.2	-1.4	·
CCN(CC)CCn1c2c(c(SCC(=O)Nc3nc(C)cs3)nc1=O)CCC2	4.4	-6.4	2.6	52.0*	-10.7	14.9
SMILES	Gli-Sufu antag	Jurkat NFkB inh	697 NFkB inh	Mdm2 MdmX PPI	Beta cell apopt	Mdm2-MdmX conf	others
O=C(Nc1nc2ccc3ccccc3c2s1)c1ccc(N2CCCCC2)c([N+](=O)[O-])c1	-1.8	22.6	-46.7	18.0	1.5	·
COC(=O)Nc1nc(-c2ccccc2)c(C(=O)c2ccccc2)s1	19.0	41.0	-16.4	61.3*	24.6	54.1*	Full FLuc ctr=95.2*
CC(=O)c1c(C)[nH]c(C(=O)OCc2c(F)cccc2Cl)c1C	20.0	11.5	-2.3	36.1	-6.3	·
CCCOc1ccc(N2C(=O)CC(SC(=NC)Nc3ccc(F)cc3)C2=O)cc1 (centres undefined)	-6.0	-3.4	-44.3	-15.2	0.1	·
NC1CCCCC1N=Cc1c(O)n(CCc2ccc(F)cc2)c(=O)[nH]c1=O (centres undefined)	-9.7	·	·	·	·	·
Cc1nnc(NC(=O)C23CC4CC(CC(C4)C2)C3)s1	4.8	2.1	12.0	11.6	-3.9	·
COc1ccc(/C(C)=N/NC(=O)c2nnn(-c3nonc3N)c2-c2ccccc2)cc1	-4.9	-18.1	-20.3	60.8*	-4.1	9.3
c1ccc(C(CN2CCOCC2)c2ccccc2)cc1	1.4	3.5	12.4	-4.1	-3.3	·
CCCC(=O)Nc1ccc2nn(-c3ccc(OC)cc3)nc2c1	-68.0	-129.5	-189.9	-127.8	·	·
O=C(c1ccc([N+](=O)[O-])o1)N1CCN(c2nc3c(F)cc(F)cc3s2)CC1	45.7	41.8	4.3	12.2	57.0	·
COC(=O)c1ccccc1NC(=O)CSc1nnnn1CC(=O)O	-10.9	7.0	11.2	13.3	-8.2	·
COc1ccc(N2CCN(C(=O)c3ccc4c(c3)[nH]c(=S)n3c5ccccc5nc43)CC2)cc1	·	0.7	14.9	-18.1	2.6	·
COC(CN(C(=O)CCl)C(C(=O)NC1CCCCC1)c1ccccc1C)OC (centres undefined)	13.6	12.2	-0.1	82.9*	5.0	61.6*	Full FLuc ctr=43.8*
O=C(COC(=O)/C=C/c1ccco1)Nc1ccc(F)cc1Cl	-19.0	-6.1	-7.7	-9.1	-0.7	·
COc1ccc(-c2nn(-c3ccccc3)cc2C(=O)N/N=C/c2ccc([N+](=O)[O-])o2)cc1	29.3	15.4	16.8	58.4*	46.7	52.8*	Full FLuc ctr=52.3*
CCOc1ccc2c(c1)C(=O)C(=O)N2CC1COc2ccccc2O1 (centres undefined)	-2.2	17.4	-1.5	68.8*	2.9	30.2
CN(C(=O)CNc1ccccc1Cl)C1CCS(=O)(=O)C1 (centres undefined)	-2.8	0.2	1.7	16.4	1.7	·
COc1ccccc1CCC(=O)NNC(=O)c1ccc(Br)cc1	-30.9	1.0	9.1	30.1	0.5	·
Cc1ccc(NC(=O)C2CC(O)CN2C(=O)OCc2ccccc2)cc1C (centres undefined)	2.7	3.7	5.0	13.3	·	·
COc1ccc(OC)c(Nc2nc(N)nc(CCl)n2)c1	-8.9	-20.4	-21.5	81.6*	-5.6	84.0*	Full FLuc ctr=40.7*
O=C(c1ccc(N2CCCC2=O)cc1)N1CCOCC1	-2.8	-10.0	-11.8	-5.0	-5.3	·
CCn1c(SCC(=O)Nc2ccc(C(C)=O)cc2)nc2c([nH]c3ccccc32)c1=O	6.3	-46.1	17.8	62.2*	26.2	35.7
